This passage reports binding signal results from article PMC3218832.

Common to all, as to assay: protein binding microarray; high values mean tight binding
Details in all cases: dsDNA, one strand shown

The target in assay [1] is RELARELA (p65 homodimer) (Homo sapiens, UniProt Q04206 1-307).
Assay [2] concerns the target p50p50 homodimer (Homo sapiens, UniProt P19838 7-356).
The target of assay [3] is T1, p52p52 homodimer (Homo sapiens, UniProt Q00653 4-332).
T1 sequence: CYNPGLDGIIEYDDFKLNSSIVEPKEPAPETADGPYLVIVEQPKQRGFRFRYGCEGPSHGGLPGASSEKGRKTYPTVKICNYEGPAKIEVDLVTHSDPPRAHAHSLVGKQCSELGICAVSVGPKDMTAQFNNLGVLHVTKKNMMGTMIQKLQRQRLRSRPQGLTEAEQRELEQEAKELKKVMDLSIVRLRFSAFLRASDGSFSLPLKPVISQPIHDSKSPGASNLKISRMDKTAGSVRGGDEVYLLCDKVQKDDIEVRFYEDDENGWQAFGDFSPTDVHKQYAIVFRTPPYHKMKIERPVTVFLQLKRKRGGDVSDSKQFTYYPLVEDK

Assay [4] addresses RELA (p65) subunit of heterodimer;p50 subunit (Homo sapiens;Homo sapiens, UniProt Q04206;P19838 1-307;7-356).
In assay [5] the target is RELA (p65) subunit of heterodimer;p52 subunit (Homo sapiens;Homo sapiens, UniProt Q04206;Q00653 1-307;4-332).
Assay [6] concerns the target RELB subunit;p50 subunit (Homo sapiens;Homo sapiens, UniProt Q01201;P19838 120-401;7-356).
For assay [7], the target named is T2, RELB subunit;p52 subunit (Homo sapiens;Homo sapiens, UniProt Q01201;Q00653 120-401;4-332).
T2 sequence 1: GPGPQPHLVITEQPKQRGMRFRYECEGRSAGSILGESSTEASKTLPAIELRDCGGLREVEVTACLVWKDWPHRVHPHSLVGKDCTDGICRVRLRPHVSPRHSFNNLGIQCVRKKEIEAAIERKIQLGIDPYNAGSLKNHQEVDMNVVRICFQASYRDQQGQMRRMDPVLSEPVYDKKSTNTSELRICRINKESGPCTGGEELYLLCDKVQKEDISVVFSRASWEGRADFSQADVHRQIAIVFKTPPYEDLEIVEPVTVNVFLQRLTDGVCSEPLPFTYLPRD
T2 sequence 2: T1 sequence

In assay [8] the target is C-Rel subunit;p50 subunit (Homo sapiens;Homo sapiens, UniProt Q04864;P19838 1-285;7-356).
In assay [9] the target is T3, C-Rel subunit;p52 subunit (Homo sapiens;Homo sapiens, UniProt Q04864;Q00653 1-285;4-332).
T3 sequence 1: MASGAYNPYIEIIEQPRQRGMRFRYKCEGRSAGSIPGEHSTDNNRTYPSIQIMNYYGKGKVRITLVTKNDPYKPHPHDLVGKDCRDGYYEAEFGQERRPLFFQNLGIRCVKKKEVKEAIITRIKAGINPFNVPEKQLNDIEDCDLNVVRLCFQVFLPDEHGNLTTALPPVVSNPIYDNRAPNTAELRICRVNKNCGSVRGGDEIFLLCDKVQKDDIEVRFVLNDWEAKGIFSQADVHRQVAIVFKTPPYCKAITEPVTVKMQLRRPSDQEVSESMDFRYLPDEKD
T3 sequence 2: T1 sequence

Sequence of RELA (p65) subunit of heterodimer;p50 subunit (Q04206 1-307, chain 1 of 2): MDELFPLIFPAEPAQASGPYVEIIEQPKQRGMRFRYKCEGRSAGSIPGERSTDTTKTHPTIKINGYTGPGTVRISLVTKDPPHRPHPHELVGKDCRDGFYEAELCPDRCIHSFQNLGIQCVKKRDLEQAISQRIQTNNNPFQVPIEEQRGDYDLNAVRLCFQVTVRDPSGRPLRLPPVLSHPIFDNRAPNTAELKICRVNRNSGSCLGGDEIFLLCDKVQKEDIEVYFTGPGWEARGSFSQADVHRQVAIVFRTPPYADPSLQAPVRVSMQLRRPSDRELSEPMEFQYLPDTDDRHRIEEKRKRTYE
Sequence of RELA (p65) subunit of heterodimer;p50 subunit (P19838 7-356, chain 2 of 2): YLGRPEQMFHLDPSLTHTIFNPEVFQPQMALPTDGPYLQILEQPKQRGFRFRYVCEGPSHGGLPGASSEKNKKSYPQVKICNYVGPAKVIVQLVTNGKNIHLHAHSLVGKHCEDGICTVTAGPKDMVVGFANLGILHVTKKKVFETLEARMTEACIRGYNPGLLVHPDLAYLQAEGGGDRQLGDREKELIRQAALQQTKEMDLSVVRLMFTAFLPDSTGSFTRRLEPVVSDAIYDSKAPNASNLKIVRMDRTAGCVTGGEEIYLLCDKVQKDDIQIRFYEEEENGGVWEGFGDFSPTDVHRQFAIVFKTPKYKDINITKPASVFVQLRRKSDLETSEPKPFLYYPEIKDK
Sequence of RELARELA (p65 homodimer) (Q04206 1-307): as the sequence (Q04206 1-307, chain 1 of 2) above
Sequence of p50p50 homodimer (P19838 7-356): as the sequence (P19838 7-356, chain 2 of 2) above

As to GGAATACTCCC, the binding signal was 0.714 z-score in assay [1]; 0.226 z-score in assay [2]; -0.025 z-score in [3]; 0.507 z-score in [4]; 0.124 z-score in assay [5]; 0.0318 z-score in assay [6]. The binding signal in assay [7] is -0.125 z-score; in [8] it was 0.28 z-score; in assay [9], 0.199 z-score.
Take GAGTGTGCCCT: the binding signal is -0.0374 z-score in [1]; -1.69 z-score in [2]; -0.704 z-score in [3]; -0.552 z-score in [4]; -0.825 z-score in assay [5]; -0.946 z-score in assay [6]. Further, the values for the binding signal in assay [7], in [8] and in [9] were -0.867 z-score, -0.869 z-score and -0.582 z-score, respectively.
Take GAGGACGTCCC: the binding signal amounted to 0.381 z-score in [1]; 0.144 z-score in assay [2]; 0.388 z-score in assay [3]; 0.0977 z-score in [4]; 0.262 z-score in [5]; 0.14 z-score in assay [6]. In addition, the binding signal in [7] was determined as 0.0168 z-score; in assay [8], 0.15 z-score; in assay [9], 0.205 z-score.
For the sequence GGAGACTTCCC, the binding signal was 1.11 z-score in [1]; 0.00445 z-score in [2]; 0.117 z-score in assay [3]; 0.505 z-score in assay [4]; 0.17 z-score in assay [5]; -0.132 z-score in assay [6]. The binding signal in assay [7] is -0.125 z-score; in [8], 0.335 z-score; in assay [9] it was 0.286 z-score.
On to CGGGTATCCCC, for which the binding signal in [1] was 1.9 z-score; in assay [2], 0.854 z-score; in assay [3] it was 2.48 z-score; in assay [4], 1.84 z-score; in assay [5], 2.01 z-score; in assay [6], 0.893 z-score. The binding signal in assay [7] was determined as 1.59 z-score; in assay [8], 1.64 z-score; in [9], 2.53 z-score.
Turning to GGAGGGTCCCT, the binding signal in assay [1] is -0.115 z-score; in assay [2], 0.371 z-score; in assay [3], 0.534 z-score; in [4] it was 0.933 z-score; in assay [5], 0.819 z-score; in assay [6], 0.287 z-score. Moreover, the binding signal is 0.448 z-score in assay [7], 0.496 z-score in [8] and 0.547 z-score in assay [9].
Consider AAGATTCTCCT, for which the binding signal was -0.184 z-score in assay [1]; -1.03 z-score in [2]; -0.669 z-score in assay [3]; -0.803 z-score in assay [4]; -0.991 z-score in assay [5]; -0.921 z-score in assay [6]. For the same sequence, the results for the binding signal in [7], in assay [8] and in assay [9] were -0.819 z-score, -1.1 z-score and -0.941 z-score, respectively.
For AGGGGGGCCCT, the binding signal was -0.0645 z-score in assay [1]; 0.812 z-score in assay [2]; 0.991 z-score in [3]; 0.478 z-score in assay [4]; 1.13 z-score in assay [5]; 0.542 z-score in assay [6]. Also, the binding signal in assay [7] worked out at 1.2 z-score; in assay [8], 0.525 z-score; in [9], 1.04 z-score.
Consider GAGATTACCCT, for which the binding signal came out at 0.00649 z-score in assay [1]; 0.801 z-score in assay [2]; 0.46 z-score in [3]; 0.604 z-score in assay [4]; 0.372 z-score in assay [5]; 0.519 z-score in assay [6]. Also, the binding signal is 0.477 z-score in [7], 0.426 z-score in assay [8] and 0.377 z-score in assay [9].
CAGGAAACCCC: the binding signal was 2.37 z-score in assay [1]; 1.03 z-score in assay [2]; 1.38 z-score in [3]; 1.38 z-score in assay [4]; 1.31 z-score in assay [5]; 0.925 z-score in [6]. Besides, the values for the binding signal in assay [7], in assay [8] and in assay [9] were 1.39 z-score, 1.04 z-score and 1.76 z-score, respectively.
As for CAAGGTACCCT, the binding signal in [1] is -0.567 z-score; in assay [2] it was -0.267 z-score; in assay [3] it was -0.0886 z-score; in assay [4] it was -0.499 z-score; in assay [5], -0.317 z-score; in assay [6], -0.0446 z-score. In addition, the binding signal was -0.391 z-score in assay [7], -0.833 z-score in assay [8] and -0.57 z-score in [9].
In the case of GAGGTCCCCCT, the binding signal came out at 0.588 z-score in assay [1]; 1.14 z-score in [2]; 0.954 z-score in assay [3]; 1.63 z-score in assay [4]; 1.22 z-score in assay [5]; 1.56 z-score in assay [6]. In addition, the binding signal in assay [7] was 1.97 z-score; in [8], 1.28 z-score; in assay [9] it was 1.05 z-score.
Turning to GAAGGTGCCCT, the binding signal in assay [1] is -0.528 z-score; in assay [2] it was -0.946 z-score; in assay [3], -0.486 z-score; in [4], -0.722 z-score; in [5], -0.698 z-score; in assay [6] it was -0.821 z-score. Besides, the binding signal is -0.597 z-score in assay [7], -1.15 z-score in assay [8] and -0.907 z-score in assay [9].
Take GAATAGGTCCT: the binding signal was -0.471 z-score in assay [1]; -1.25 z-score in assay [2]; -0.387 z-score in assay [3]; -1.08 z-score in assay [4]; -0.8 z-score in [5]; -0.766 z-score in assay [6]. Besides, the binding signal in assay [7] was -0.501 z-score; in assay [8], -1.35 z-score; in assay [9] it was -0.527 z-score.
As for CAGAATACCCT, the binding signal is 0 z-score in assay [1]; 1.12 z-score in assay [2]; 0.546 z-score in assay [3]; 0.635 z-score in assay [4]; 0.477 z-score in assay [5]; 0.743 z-score in assay [6]. For the same sequence, the figures for the binding signal in [7], in assay [8] and in [9] were 0.882 z-score, 0.496 z-score and 0.421 z-score, respectively.
